Source: PubChem BioAssay
aSyn 5UTR inh – MLPCN primary screen, SNCA 5' untranslated region | inhibition, % (tested at 7.5 µM) | 300,000 tested, 0.82% active | alpha-synuclein 5'UTR reporter, inhibitor activity | AID 1813, 2009; in the data active = inhibition above about 60%; inconclusive = no clear call, values can overlap the other calls;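 note: H4 neuroglioblastoma cells stably carrying SNCA 5'UTR luciferase fusion; 0% = DMSO wells and 100% = positive control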
697 NFkB inh – inhibitors of PMA/ionomycin-induced NF-kB reporter, 697 cells, primary screen, B-cell NF-kB inhibitor project, cell-based, luminescence, uHTS; 697 B-cell NF-kB luciferase reporter, 16 h; inhibition, % at 4 µM; 330,000 tested, 0.33% active; in the data active = inhibition above about 35%
CSC inhib – cancer stem cell viability inhibitors, primary screen, luminescence. cancer stem cell-like cells viability. inhibition, % at 7.5 µM. 300,000 tested, 1.1% active. AID 2717, 2010; in the data active = inhibition above about 75%; inconclusive = no clear call, values can overlap the other calls; tested in HMLE shEcad cells
Gli-Sufu antag – Gli-Sufu pathway antagonists, primary screen, luciferase luminescence, Sufu-KO-LIGHT cells, uHTS | Sufu-KO-LIGHT fibroblasts, Gli luciferase reporter luminescence | inhibition, % at 5 µM | 340,000 tested, 0.74% active;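 active = inhibition above about 55%, limit read from the data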;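 note: 0% = DMSO-treated cells and 100% = wells with medium but no cells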
Jurkat NFkB inh – inhibitors of induced NF-kB luciferase reporter, primary screen, TCR NF-kB activation inhibitor project, cell-based, luminescence, uHTS; inhibition, % at 4 µM; 330,000 tested, 0.53% active; Jurkat, PMA/ionomycin-induced NF-kB luciferase reporter; AID 435003, 2010; in the data active = inhibition above about 50%
Mdm2-MdmX inh – inhibitors of human Mdm2-MdmX association, primary screen, cell-based, luminescence, split luciferase, SaOS-2, uHTS | Protein Mdm4 (Homo sapiens) + E3 ubiquitin-protein ligase Mdm2 (Homo sapiens), … | SaOS-2 split-luciferase Mdm2/MdmX complementation | inhibition, % at 8 µM | 330,000 tested, 3% active;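 active = inhibition of at least 50% at 8 µM in the primary screen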
Mdm2-MdmX conf – Mdm2-MdmX complex disruptors, retested hits, confirmation, luminescence, single concentration. shares compounds with Mdm2-MdmX inh. Mdm2-MdmX binding, luminescent assay. inhibition, % at 8 µM. 10,000 tested, 55% active; in the data active = inhibition above about 40%
Full FLuc ctr – full-length luciferase signal inhibition, confirmation, counter-screen for Mdm2/MdmX interaction inhibitor project, cell-based, single concentration, SaOS-2. 6,200 tested, 77% active. inhibition, % at 8 µM. shares compounds with Mdm2-MdmX inh. SaOS-2 full-length luciferase counterscreen, luminescence;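 active = mean inhibition at 8 µM reaching about 37%, which flags the compound as non-specific, limit read from the data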;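 note: p53-null SaOS-2 cells with luciferase driven by a doxycycline-inducible promoter; compound on cells about two nights before reading with doxycycline added after day one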
* = called active by the depositor; ? = inconclusive; / = no result shown. Hits are enriched below; roughly 4.5% of the tested compounds scored in any of these assays.

SMILES	aSyn 5UTR inh	697 NFkB inh	CSC inhib	Gli-Sufu antag	Jurkat NFkB inh	Mdm2-MdmX inh	Mdm2-MdmX conf	Full FLuc ctr
CCN1CCN(CCCNC(=O)c2ccc3c(c2)N(Cc2ccc(C)cc2)CCS3)CC1	-7	0	-1	28	0	51*	6	/
CCC[C@H](CN[C@@H](CNC)[C@H](C)CC)NCCc1cc(C(F)(F)F)cc(C(F)(F)F)c1	124*	20	59	15	35	97*	100*	52*
O=C(c1cc(-c2cccc(O)c2)on1)N1CCN(C(c2ccccc2)c2ccccc2)CC1	24	-8	144*	15	14	50	13	/
CC(C)=CCC/C(C)=C/CNC(=O)C[C@H]1C[C@H](C(=O)N2CCOCC2)[C@@]2(C)c3[nH]c4ccc(Cl)cc4c3CCN2C1=O	/	17	/	1	/	88*	12	/
O=C(Nc1cc(F)c(Br)cc1F)c1ccc(Cl)cc1	-152	-81	13	-69	-114	-123	/	/
CCN(CC(=O)NCc1cccs1)C(=O)c1ccc(-c2ccc(F)cc2)o1	/	-3	-18	-4	13	27	/	/
CCOc1ccc(OCC)c(NC(=O)c2nnn(CC(=O)Nc3cc(C)cc(C)c3)c2N)c1	40	9	19	0	5	58*	8	/
CCOC(=O)c1cnc(Nc2nc3ccccc3o2)nc1CSc1ncccn1	-100	-26	0	-40	-29	18	/	/
CN(C)c1ccc(C(C(=O)NC2CCCCC2)N(Cc2ccco2)C(=O)c2snc(C(N)=O)c2N)cc1 (centres undefined)	-5	27	10	-5	8	51*	37	92*
O=C(C[C@H]1C[C@H](C(=O)N2CCOCC2)[C@@]2(CCC3CCCC3)c3[nH]c4cc(-c5ccco5)ccc4c3CCN2C1=O)NCCc1ccccn1	/	3	/	7	/	81*	0	/
Cc1ccc(N(CC(=O)NC2CCCC2)C(=O)c2nsc(Cl)c2Cl)cc1	-3	10	-11	-29	3	-7	/	/
COc1ccc(NS(=O)(=O)c2cccc(C(=O)NNC(=O)c3ccccc3O)c2)cc1	-36	-18	36	-5	-12	53*	56*	58*
Cc1nc(SCC(=O)Nc2ccc(CN3CCCC3)cc2)c2c(C)c(C)sc2n1	/	-17	/	36	-4	84*	37	64*
CN1/C(=C/C(=O)COC(=O)CN2C(=O)C3CC=CCC3C2=O)C(C)(C)c2ccccc21 (centres undefined)	/	/	/	10	/	/	/	/
S=C(Nc1ccc(Cc2ccncc2)cc1)Nc1cccc(Cl)c1	13	24	56	-1	15	5	/	/
Fc1cnc(N/N=C/c2ccc(-c3ccc(Br)cc3)o2)nc1N1CCOCC1	-1	-37	28	5	-11	59*	1	/
O=c1[nH]c(N/N=C/c2cc3c(cc2[N+](=O)[O-])OCO3)nc2ccccc12	-53	14	-19	-16	-10	64*	6	/
Cc1cc(=O)oc2cc(NC(=O)COc3cccc(C(F)(F)F)c3)ccc12	/	7	0	-13	4	69*	0	/
Cc1cc(Cl)n2nc(C)c(-c3ccc(Cl)cc3)c2n1	/	18	18	-2	1	91*	52*	15
Cc1ccccc1-n1nnnc1SCC(N)=O	6	5	-14	3	-7	-7	/	/
